Assay results published in PubChem BioAssay (NCI).
This is part of a sample that, as a whole, favours compounds with a hit. Of some 83,000 tested, about 20% had one in any assay.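 Cells were grown in 96-well plates and exposed to the test compound at a single concentration for 48 hours; results are reported as percent growth, with values below 10 considered active.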 The source made the active and inactive calls.

What follows are compounds tested on UACC-257 melanoma (assay: NCI-60 one-dose screen, 48 h (100 = growth as untreated, 0 = no growth, -100 = all killed)). Conditions: 10 µM unless noted.
For CC(C)C1=NOC(=O)C1=Cc1cn(-c2ccccc2)nc1-c1ccccc1, the growth was 94.1% (inactive).
In the case of CCN(CC)CCCNCc1cc(-c2ccccc2)nc2ccccc12, the growth is reported as 80% (inactive).
CCOC(=O)CCC[P+](c1ccccc1)(c1ccccc1)c1ccccc1 was tested, and the growth was 27.2% (inactive).
For Cc1cccc(C[C@H](NC(=O)Nc2ccc(Cl)cc2F)C(=O)N[C@@H]2C(=O)N3C[C@H](O)C[C@H]3C(=O)N3CCN(C)C[C@H]3C(=O)N[C@@H](C)C(=O)N3C[C@H](C)C[C@H]3C(=O)O[C@H]2C)c1, the growth was 22.6% (inactive).
COc1cc(C)cc2oc3oc(=O)c(C(=O)c4cc5cc(Br)ccc5o4)cc3c(=O)c12 was tested, and the growth was 105% (inactive).
With COc1ccc(CC(C#N)c2ccc(Cl)cc2)cc1 (configuration not stated) the growth was 91.7% (inactive).
In the case of Clc1ccc(/C=N/Nc2nc3ccccc3s2)c(Cl)c1, the growth is reported as 93.5% (inactive).
With Nc1nc(SCc2cccc([N+](=O)[O-])c2)c2[nH]cnc2n1 the growth was 104% (inactive).
For COC(=O)[C@]12CCC(C)(C)C[C@H]1C1=CC[C@@H]3[C@@]4(C)C/C(=C/c5cccnc5)C(=O)C(C)(C)[C@@H]4CC[C@@]3(C)[C@]1(C)CC2, the growth was -29.2% [100 µM] (active).
With Cn1cc(-c2nnc(-c3cn(C)c4ncccc34)o2)c2ccccc21 the growth was 73.6% (inactive).
In the case of Cc1ccc(C2=C/C(=C/c3ccc(Br)cc3)C(=O)N2CCc2ccc(S(N)(=O)=O)cc2)cc1, the growth is reported as 101% (inactive).
With COc1ccc2nc3cc(Cl)ccc3c(Nc3ccc(O)cc3)c2c1 the growth was 102% (inactive).
With CCCCN(CC)CC(CC)Nc1cc(OC)cc2cccnc12 (configuration not stated) the growth was 92.9% (inactive).
With O=C(Nc1cccc2ccccc12)c1cc2ccccc2cc1O the growth was 5.69% (active).
C=C(C)[C@@H]1CC[C@]2(COCCC#N)CC[C@]3(C)[C@H](CC[C@@H]4[C@@](C)(CCCNCCC#N)[C@H](C(=C)C)CC[C@]43C)[C@@H]12 was tested, and the growth was 27.6% [100 µM] (inactive).
With Cc1ccc(-c2cn(C/C=C3\C=CN(S(=O)(=O)c4ccccc4)CC3)nn2)cc1 the growth was 106% (inactive).
For CN(C)c1ccc(-c2ccc(-c3ccc(C(=N)N)cc3)s2)cc1, the growth was 104% (inactive).
In the case of CCOC(=O)c1nn(C2CCCCO2)c2ccc(NC(=O)CN3CCOCC3)cc12 (configuration not stated), the growth is reported as 98.8% (inactive).
With Cn1cc(-c2noc(-c3cn(C)c4ncc(Br)cc34)n2)c2cc(Cl)ccc21 the growth was 99.2% (inactive).
In the case of Cc1cc2c(C(C)C)c(O)c(O)c(C=NCc3ccoc3)c2c(O)c1-c1c(C)cc2c(C(C)C)c(O)c(O)c(C=NCc3ccco3)c2c1O, the growth is reported as 80.9% (inactive).
For Cc1cccc(C[C@H](NC(=O)Nc2ccc(C)cc2F)C(=O)N[C@@H]2C(=O)N3C[C@H](O)C[C@H]3C(=O)N3CCN(C)C[C@H]3C(=O)N[C@@H](C)C(=O)N3C[C@H](C)C[C@H]3C(=O)O[C@H]2C)c1, the growth was 27.3% (inactive).
COc1cc2c(c(Br)c1N)-c1cc(Br)c(N)cc1C2=O was tested, and the growth was 92.3% (inactive).
CCN(CC)CCSC(=O)C(O)(c1ccccc1)C1CCCC1 (configuration not stated) was tested, and the growth was 83.2% (inactive).
CCN(CC)CCCOc1ccc2c(c1)O/C(=C\c1cccc(OC)c1)C2=O was tested, and the growth was 100% (inactive).
In the case of CCOC(=O)/C(C#N)=C(\C)CCc1ccccc1, the growth is reported as 89.4% (inactive).
With O=C(CCN1CCCCC1)c1ccc(Cl)cc1 the growth was 108% (inactive).
C[C@H]1[C@H](C)CC[C@]2(C(=O)O)CC[C@]3(C)C(=CC[C@@H]4[C@@]5(C)C/C(=C/c6ccco6)C(=O)C(C)(C)[C@@H]5CC[C@]43C)[C@H]12 was tested, and the growth was -39.1% [100 µM] (active).
For Cc1ccc(NC(=O)N[C@@H](Cc2cc(F)cc(F)c2)C(=O)N[C@@H]2C(=O)N3CCC[C@H]3C(=O)N3CCOC[C@H]3C(=O)N[C@@H](C)C(=O)N3C[C@H](C)C[C@H]3C(=O)O[C@H]2C)cc1, the growth was 20.9% (inactive).
CCCCOC(=O)c1c(C)[nH]c(/C=C2\N=C(c3ccc[nH]3)C=C2OC)c1C was tested, and the growth was -12% (active).
In the case of O=C(O)c1cn(C2CC2)c2cc(N3CCN(Cc4cc(Cl)ccc4O)CC3)c(F)cc2c1=O, the growth is reported as 80.7% (inactive).
With C[n+]1cccc(NC(=O)c2ccc3ccc4ccc(C(=O)Nc5ccc[n+](C)c5)nc4c3n2)c1 the growth was 94.4% (inactive).
O=c1cc(-c2ccccc2)oc2cc(OCc3cn(Cc4ccc(F)cc4)nn3)cc(O)c12 was tested, and the growth was 86.3% [100 µM] (inactive).
With CCc1ccc(NC(=O)N[C@@H](Cc2cc(F)cc(F)c2)C(=O)N[C@@H]2C(=O)N3C[C@H](O)C[C@H]3C(=O)N3CCOC[C@H]3C(=O)N[C@@H](C)C(=O)N3C[C@H](C)C[C@H]3C(=O)O[C@H]2C)cc1 the growth was 21.5% (inactive).
In the case of C=C(CC(=O)OC)C(C)=O, the growth is reported as 118% (inactive).
In the case of O=C1/C(=C\c2cn(CC(O)CN3CCCCC3)c3ccccc23)c2ccccc2N1c1c(Cl)cccc1Cl (configuration not stated), the growth is reported as -98.1% (active).
With CC/C=C(\C)C(CCC)(CN=O)C(=O)OCC (configuration not stated) the growth was 85.8% (inactive).
CN(C)C(=S)Sc1ccc([N+](=O)[O-])cc1[N+](=O)[O-] was tested, and the growth was 41.4% (inactive).
